Experimental data as given in PubChem BioAssay (EPA / NIEHS).
Inconclusive results are not listed. Activity calls are given as the source filed them. The calls were made as follows, unless noted: active = hit-call score of the fitted dose curve at least 0.9, where 1 is the maximum; inactive = score below 0.9.

How the values were obtained:
[1] = target: human RAR-related Orphan Receptor gamma (RORg), RORC (gene 6097) (UniProt P51449); test: ATG_RORg_TRANS: Attagene TRANS-FACTORIAL HepG2 Assay for human RAR-related Orphan Receptor gamma (RORg) (AID 2283011; active = hit-call score of the fitted dose curve at least 0.9, where 1 is the maximum)
Chain of human RAR-related Orphan Receptor gamma (RORg), RORC (gene 6097) (P51449 whole entry, looked up, the tested form may be a part): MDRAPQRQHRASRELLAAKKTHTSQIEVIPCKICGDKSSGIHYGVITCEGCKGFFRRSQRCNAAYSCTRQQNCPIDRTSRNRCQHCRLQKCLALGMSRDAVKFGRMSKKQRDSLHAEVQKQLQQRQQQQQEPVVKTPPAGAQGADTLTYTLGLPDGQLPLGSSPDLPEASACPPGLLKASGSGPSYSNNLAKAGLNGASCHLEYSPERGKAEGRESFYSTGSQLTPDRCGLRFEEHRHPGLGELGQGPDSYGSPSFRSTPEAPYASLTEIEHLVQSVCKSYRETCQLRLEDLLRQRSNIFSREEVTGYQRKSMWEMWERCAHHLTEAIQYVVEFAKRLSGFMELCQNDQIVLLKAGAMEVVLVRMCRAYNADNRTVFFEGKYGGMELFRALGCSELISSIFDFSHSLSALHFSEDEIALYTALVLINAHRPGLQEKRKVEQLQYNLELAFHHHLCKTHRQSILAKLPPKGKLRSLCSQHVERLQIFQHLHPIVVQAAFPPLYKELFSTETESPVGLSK
Method in brief: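 Readout: reporter transcript induction (RT-PCR, fluorescent primer extension, capillary electrophoresis) after 24 h compound exposure of transiently transfected HepG2 cells carrying a RORg-Gal4 chimera and GAL4-UAS reporters; DMSO served as baseline, with increasing signal fitted.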

[2] = target: human Retinoid X Receptor beta (RXRb), RXRB (gene 6257) (UniProt P28702); test: ATG_RXRb_TRANS: Attagene TRANS-FACTORIAL HepG2 Assay for human Retinoid X Receptor beta (RXRb) (AID 2283013; active = hit-call score of the fitted dose curve at least 0.9, where 1 is the maximum)
Chain of human Retinoid X Receptor beta (RXRb), RXRB (gene 6257) (P28702 whole entry, looked up, the tested form may be a part): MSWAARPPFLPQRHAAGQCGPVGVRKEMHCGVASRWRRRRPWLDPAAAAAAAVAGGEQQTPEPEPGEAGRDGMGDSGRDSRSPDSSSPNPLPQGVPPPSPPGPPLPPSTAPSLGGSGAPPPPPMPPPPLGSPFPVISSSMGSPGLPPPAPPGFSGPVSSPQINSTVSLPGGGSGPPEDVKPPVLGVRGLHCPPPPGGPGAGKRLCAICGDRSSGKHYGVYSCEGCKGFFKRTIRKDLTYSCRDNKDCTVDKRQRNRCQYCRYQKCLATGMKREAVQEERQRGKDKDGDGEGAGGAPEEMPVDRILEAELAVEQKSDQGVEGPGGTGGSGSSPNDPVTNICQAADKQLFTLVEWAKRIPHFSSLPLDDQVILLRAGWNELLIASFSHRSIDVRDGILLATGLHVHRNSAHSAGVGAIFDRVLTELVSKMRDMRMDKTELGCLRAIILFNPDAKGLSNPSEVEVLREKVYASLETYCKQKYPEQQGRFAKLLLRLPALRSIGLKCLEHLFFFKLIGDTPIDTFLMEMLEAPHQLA
Method in brief: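 Transfect HepG2 with GAL4-UAS multi-reporter constructs (chimeric NR-Gal4, TRANS format); dose compound 24 h; isolate RNA, RT-PCR, FAM primer extension, HpaI digest; quantify by capillary electrophoresis; positive direction vs DMSO.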

[3] = target: human Thyroid Receptor alpha (THRa1), THRA (gene 7067) (UniProt P10827); test: ATG_THRa1_TRANS: Attagene TRANS-FACTORIAL HepG2 Assay for human Thyroid Receptor alpha (THRa1) (AID 2283014; active = hit-call score of the fitted dose curve at least 0.9, where 1 is the maximum)
Chain of human Thyroid Receptor alpha (THRa1), THRA (gene 7067) (P10827 whole entry, looked up, the tested form may be a part): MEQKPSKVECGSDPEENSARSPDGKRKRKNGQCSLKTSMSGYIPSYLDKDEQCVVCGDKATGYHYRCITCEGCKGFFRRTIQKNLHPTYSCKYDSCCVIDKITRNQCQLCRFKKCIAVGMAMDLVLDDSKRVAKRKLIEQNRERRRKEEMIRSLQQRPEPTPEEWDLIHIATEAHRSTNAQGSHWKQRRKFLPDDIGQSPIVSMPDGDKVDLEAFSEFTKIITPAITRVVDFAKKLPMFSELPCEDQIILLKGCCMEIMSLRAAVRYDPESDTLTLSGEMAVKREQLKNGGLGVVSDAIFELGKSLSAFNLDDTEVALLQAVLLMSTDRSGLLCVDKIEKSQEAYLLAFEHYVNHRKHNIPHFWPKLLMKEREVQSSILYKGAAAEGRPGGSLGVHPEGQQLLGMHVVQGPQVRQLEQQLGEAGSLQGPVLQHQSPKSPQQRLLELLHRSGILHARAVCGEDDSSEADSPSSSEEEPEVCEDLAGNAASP
Method in brief: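 HepG2 cells transiently transfected with multiplexed GAL4-UAS reporter units for exogenous chimeric THRa1-Gal4; reporter mRNA measured 24 h after dosing by RT-PCR, 6-FAM labelling, HpaI digestion and capillary electrophoresis. Gain-of-signal fitted versus DMSO baseline.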

[4] = read-out: E-selectin (Homo sapiens) (UniProt P16581); test: BSK_3C_Eselectin: BioMAP Diversity Plus: 3C Assay for Eselectin Biomarker Activity (AID 2283015); conditions: primary human endothelial cells (HUVEC); actives raise or lower the signal
Method in brief: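 Primary human umbilical vein endothelial cells (3C system) were dosed with chemical and cell-surface E-selectin measured by ELISA 24 h later. Bidirectional curve fitting used DMSO as negative control and baseline.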

[5] = read-out: Interleukin-1 alpha (IL1a), IL1A (gene 3552); test: BSK_BE3C_IL1a: BioMAP Diversity Plus: BE3C Assay for Interleukin-1 alpha (IL1a) Biomarker Activity (AID 2283016); conditions: primary human bronchial epithelial cells; actives raise or lower the signal
Method in brief: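 BE3C primary human bronchial epithelium; cpd 24 h; IL-1a by ELISA; bidirectional fit vs DMSO; parallel SRB (0.1% SRB, 10% TCA fix, 560 nm) for cytotoxicity.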

[6] = read-out: Monocyte Chemoattractant Protein-1 (MCP1), CCL2 (gene 6347); test: BSK_3C_MCP1: BioMAP Diversity Plus: 3C Assay for Monocyte Chemoattractant Protein-1 (MCP1) Biomarker Activity (AID 2283017); conditions: primary human endothelial cells (HUVEC); actives raise or lower the signal
Method in brief: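 Primary human umbilical vein endothelial cells (3C system) were exposed to test chemical for 24 h, after which MCP-1 was quantified by ELISA. Activity was fitted bidirectionally against DMSO as negative control and baseline.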

[7] = read-out: Monocyte Chemoattractant Protein-1 (MCP1), CCL2 (gene 6347); test: BSK_4H_MCP1: BioMAP Diversity Plus: 4H Assay for Monocyte Chemoattractant Protein-1 (MCP1) Biomarker Activity (AID 2283018); conditions: primary human endothelial cells (HUVEC); actives raise or lower the signal
Method in brief: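 ELISA read-out of MCP-1 from human vascular endothelial primary cells taken at 24 hours after compound exposure. Activity was fitted in both directions relative to DMSO, which served as negative control.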

[8] = read-out: Human Leukocyte Antigen - DR isotype (HLADR), HLA-DRA (gene 3122); test: BSK_3C_HLADR: BioMAP Diversity Plus: 3C Assay for Human Leukocyte Antigen - DR isotype (HLADR) Biomarker Activity (AID 2283019); conditions: primary human endothelial cells (HUVEC); actives raise or lower the signal
Method in brief: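 Primary human umbilical vein endothelial cells (3C system) were dosed with compound and cell-surface HLA-DR was quantified by ELISA at 24 h. Activity was fitted bidirectionally against DMSO as negative control and baseline.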

[9] = read-out: Interleukin-8 (IL8), CXCL8 (gene 3576); test: BSK_3C_IL8: BioMAP Diversity Plus: 3C Assay for Interleukin-8 (IL8) Biomarker Activity (AID 2283020); conditions: primary human endothelial cells (HUVEC); actives raise or lower the signal
Method in brief: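 ELISA read-out of IL-8 from human umbilical vein endothelium, measured 24 h after chemical dosing. Activity is expressed relative to DMSO negative control, with both increases and decreases fitted.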

[10] = read-out: Monokine induced gamma interferon (MIG), CXCL9 (gene 4283); test: BSK_3C_MIG: BioMAP Diversity Plus: 3C Assay for Monokine induced gamma interferon (MIG) Biomarker Activity (AID 2283021); conditions: primary human endothelial cells (HUVEC); actives raise or lower the signal;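 as to AC50: MIG protein level measured by immunoassay in the treated endothelial cultures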
Method in brief: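 Read-out is ELISA detection of MIG on human umbilical vein endothelial cells, taken 24 h after dosing. Gain or loss of signal was scored relative to DMSO controls using bidirectional curve fitting.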

[11] = target: human Vitamin D Receptor (VDR), VDR (gene 7421) (UniProt P11473); test: ATG_VDR_TRANS: Attagene TRANS-FACTORIAL HepG2 Assay for human Vitamin D Receptor (VDR) (AID 2283022; active = hit-call score of the fitted dose curve at least 0.9, where 1 is the maximum)
Chain of human Vitamin D Receptor (VDR), VDR (gene 7421) (P11473 whole entry, looked up, the tested form may be a part): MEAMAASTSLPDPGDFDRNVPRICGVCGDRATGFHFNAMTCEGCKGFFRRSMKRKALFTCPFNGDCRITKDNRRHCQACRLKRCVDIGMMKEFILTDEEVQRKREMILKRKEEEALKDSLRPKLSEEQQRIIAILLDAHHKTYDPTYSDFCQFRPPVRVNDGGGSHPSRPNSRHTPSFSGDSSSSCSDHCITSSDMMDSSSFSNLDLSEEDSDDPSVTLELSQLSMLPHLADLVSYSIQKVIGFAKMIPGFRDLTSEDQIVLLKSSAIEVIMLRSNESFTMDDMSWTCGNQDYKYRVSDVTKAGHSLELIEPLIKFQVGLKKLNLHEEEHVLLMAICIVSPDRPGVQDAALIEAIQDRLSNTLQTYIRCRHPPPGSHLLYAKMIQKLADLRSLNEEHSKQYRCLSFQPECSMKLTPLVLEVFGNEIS
Method in brief: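 HepG2 cells were transiently transfected with multiple GAL4-UAS reporter units, so signal reflects exogenous chimeric receptor-Gal4 activity. After 24 h compound exposure, reporter mRNA was measured by RT-PCR, fluorescent labelling and capillary electrophoresis, fitted for gain of signal versus DMSO.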

[12] = BSK_3C_SRB: Viability Assessment in the BioMAP Diversity Plus: 3C Assay (AID 2283023); conditions: primary human endothelial cells (HUVEC);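 also: fitted both ways against DMSO so a hit may be signal rise or drop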
Method in brief: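 Primary human umbilical vein endothelial cells in the 3C system were read 24 h after compound dosing. Total protein was stained with 0.1% sulforhodamine B after 10% TCA fixation and read at 560 nm, with bidirectional fitting against DMSO as baseline.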

[13] = read-out: Matrix Metallopeptidase 1 (MMP1), MMP1 (gene 4312); test: BSK_BE3C_MMP1: BioMAP Diversity Plus: BE3C Assay for Matrix Metallopeptidase 1 (MMP1) Biomarker Activity (AID 2283024); conditions: primary human bronchial epithelial cells; actives raise or lower the signal
Method in brief: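 Human bronchial epithelial cells (BE3C system) exposed to compound for 24 h; MMP1 then quantified by ELISA. Activity was fitted in both directions relative to DMSO.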

[14] = BSK_3C_Vis: BioMAP Diversity Plus: 3C Assay for Morphology Visualization (AID 2283025); conditions: primary human endothelial cells (HUVEC);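 also: fitted both ways so gain or loss versus DMSO counts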;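 as to AC50: light microscopy image of cell morphology used as background control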
Method in brief: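 Chemicals were added to primary human umbilical vein endothelium, cells were incubated 24 h, and morphology was then visualized by light microscopy. Gain or loss of signal was fitted bidirectionally relative to DMSO.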

[15] = BSK_4H_SRB: Viability Assessment in the BioMAP Diversity Plus: 4H Assay (AID 2283027); conditions: primary human endothelial cells (HUVEC);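 also: cells exposed to compound for 24 h before staining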;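 as to AC50: curves fitted both ways versus DMSO so AC50 may be loss or gain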
Method in brief: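 Human umbilical vein endothelial cells, 24 h after chemical dosing; total protein measured by 0.1% sulforhodamine B staining after 10% TCA fixation, read at 560 nm. Bidirectional fitting against DMSO.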

[16] = BSK_BE3C_SRB: Viability Assessment in the BioMAP Diversity Plus: BE3C Assay (AID 2283028); conditions: primary human bronchial epithelial cells
Method in brief: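 Human primary bronchial epithelial cells were exposed to test chemicals for 24 h. Total protein in parallel cultures was then measured by staining with 0.1% sulforhodamine B after 10% TCA fixation, with absorbance read at 560 nm. Activity was fitted bidirectionally against DMSO.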

[17] = read-out: Thrombomodulin, THBD (gene 7056); test: BSK_3C_Thrombomodulin: BioMAP Diversity Plus: 3C Assay for Thrombomodulin Biomarker Activity (AID 2283029); conditions: primary human endothelial cells (HUVEC); actives raise or lower the signal
Method in brief: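 Read-out is ELISA of thrombomodulin on human umbilical vein endothelium 24 h after chemical dosing. Gain or loss of signal is scored relative to DMSO. Overt cytotoxicity is checked in parallel cultures by sulforhodamine B staining.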

[18] = read-out: Urokinase-type plasminogen activator receptor (uPAR), PLAUR (gene 5329); test: BSK_4H_uPAR: BioMAP Diversity Plus: 4H Assay for Urokinase-type plasminogen activator receptor (uPAR) Biomarker Activity (AID 2283030); conditions: primary human endothelial cells (HUVEC); actives raise or lower the signal
Method in brief: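 Primary human umbilical vein endothelial cells were exposed to chemical for 24 h before cell-surface uPAR was quantified by ELISA. Activity was fitted bidirectionally against the DMSO negative control baseline.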

[19] = target: Retinoic acid receptor RXR-alpha (Homo sapiens) (UniProt P19793); test: ATG_RXRa_TRANS: Attagene TRANS-FACTORIAL HepG2 Assay for human Retinoid X Receptor alpha (RXRa) (AID 2283012; active = hit-call score of the fitted dose curve at least 0.9, where 1 is the maximum)
Chain of Retinoic acid receptor RXR-alpha (Homo sapiens) (P19793 whole entry, looked up, the tested form may be a part): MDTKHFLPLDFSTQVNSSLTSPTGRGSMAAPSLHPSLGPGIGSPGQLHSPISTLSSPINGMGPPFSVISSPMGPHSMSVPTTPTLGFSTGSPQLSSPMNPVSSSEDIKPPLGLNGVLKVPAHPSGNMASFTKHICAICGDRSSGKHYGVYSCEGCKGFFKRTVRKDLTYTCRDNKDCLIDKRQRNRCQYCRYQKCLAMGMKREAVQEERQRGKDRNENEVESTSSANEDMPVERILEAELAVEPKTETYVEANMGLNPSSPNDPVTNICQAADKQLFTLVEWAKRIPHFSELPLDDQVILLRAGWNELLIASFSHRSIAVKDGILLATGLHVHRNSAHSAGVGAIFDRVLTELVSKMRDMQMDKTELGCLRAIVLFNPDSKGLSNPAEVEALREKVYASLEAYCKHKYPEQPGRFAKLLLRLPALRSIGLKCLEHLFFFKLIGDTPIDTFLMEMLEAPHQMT
Method in brief: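 Transient transfection of human HepG2 with multiple GAL4-UAS reporter constructs; 24 h compound exposure; total RNA isolated, reverse-transcribed, PCR-amplified, 6-FAM labelled, HpaI-cut, resolved by capillary electrophoresis. Positive-direction fit versus DMSO.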

[20] = read-out: Pselectin, SELP (gene 6403); test: BSK_4H_Pselectin: BioMAP Diversity Plus: 4H Assay for Pselectin Biomarker Activity (AID 2283026); conditions: primary human endothelial cells (HUVEC); actives raise or lower the signal
Method in brief: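 ELISA read-out of P-selectin on human umbilical vein endothelium after 24 h of dosing. Values derive from bidirectional fitting relative to DMSO. Parallel SRB protein staining flagged overt cytotoxicity.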

Measured: AC50

Chain of E-selectin (Homo sapiens) (P16581 whole entry, looked up): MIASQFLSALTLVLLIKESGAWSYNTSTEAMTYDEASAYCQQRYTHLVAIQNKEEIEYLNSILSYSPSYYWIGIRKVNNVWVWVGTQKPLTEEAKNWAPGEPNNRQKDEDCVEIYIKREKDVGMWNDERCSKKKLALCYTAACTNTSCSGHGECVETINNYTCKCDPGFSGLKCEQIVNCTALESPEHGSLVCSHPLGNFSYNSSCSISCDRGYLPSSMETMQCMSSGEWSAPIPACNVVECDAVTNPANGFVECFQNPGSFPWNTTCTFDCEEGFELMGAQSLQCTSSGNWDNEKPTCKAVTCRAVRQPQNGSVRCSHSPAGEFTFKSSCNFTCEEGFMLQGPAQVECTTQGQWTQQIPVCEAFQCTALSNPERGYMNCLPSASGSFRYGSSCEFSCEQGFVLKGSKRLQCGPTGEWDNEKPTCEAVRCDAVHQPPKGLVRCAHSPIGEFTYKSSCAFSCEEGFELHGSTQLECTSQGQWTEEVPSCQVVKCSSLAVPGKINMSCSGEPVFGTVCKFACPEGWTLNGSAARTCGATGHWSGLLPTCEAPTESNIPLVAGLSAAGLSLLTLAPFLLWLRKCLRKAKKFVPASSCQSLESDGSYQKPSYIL

OCCCBr
inactive: [1] | [2] | [3] | [4] | [5] | [6] | [7] | [8] | [9] | [10] | [11] | [12] | [13] | [14] | [15] | [16] | [17] | [18]

Cc1ccc(N)cc1
inactive: [1] | [2] | [3] | [4] | [5] | [6] | [7] | [8] | [9] | [10] | [12] | [13] | [14] | [15] | [16] | [17] | [18]

OCCCl
inactive: [1] | [2] | [3] | [4] | [5] | [6] | [7] | [8] | [9] | [11] | [12] | [13] | [14] | [15] | [16] | [17] | [18]

CC(C)(OOC(C)(C)c1ccccc1)c1ccccc1
active: [2] 12.4 µM | [4] 26.1 µM | [6] 15.8 µM | [7] 26.5 µM | [8] 24.6 µM | [9] 29.8 µM | [12] 36.5 µM | [13] 11.4 µM | [14] 37.5 µM | [20] 35.9 µM | [15] 32.3 µM
inactive: [1] | [19] | [5] | [11] | [16] | [17] | [18]

Nc1ccc(Cc2ccc(N)cc2)cc1
inactive: [1] | [19] | [3] | [4] | [5] | [6] | [7] | [8] | [9] | [11] | [12] | [13] | [14] | [20] | [15] | [16] | [17] | [18]

ClC1=C(Cl)[C@]2(Cl)[C@H]3[C@H]([C@@H]4C=C[C@H]3C4)[C@@]1(Cl)C2(Cl)Cl
active: [2] 10.4 µM | [4] 30.9 µM | [6] 32.2 µM | [7] 24.2 µM | [8] 24.9 µM | [9] 28.8 µM | [10] 37.3 µM | [12] 26 µM | [13] 20 µM | [15] 33.3 µM | [18] 32.3 µM
inactive: [1] | [19] | [3] | [5] | [11] | [14] | [16] | [17]

[As]#[In]
inactive: [1] | [19] | [2] | [3] | [4] | [5] | [6] | [7] | [8] | [9] | [12] | [13] | [14] | [15] | [16] | [17] | [18]

COC(=O)c1ccccc1N
inactive: [1] | [2] | [3] | [4] | [5] | [6] | [7] | [8] | [9] | [11] | [12] | [13] | [14] | [20] | [15] | [16] | [17] | [18]

O=C1CCCO1
active: [14] 16.3 µM
inactive: [1] | [19] | [3] | [4] | [5] | [6] | [7] | [8] | [9] | [11] | [12] | [13] | [20] | [15] | [16] | [17] | [18]

N#CC(Br)(Br)C(N)=O
active: [2] 10 µM
inactive: [1] | [3] | [4] | [5] | [6] | [7] | [8] | [9] | [11] | [12] | [13] | [14] | [20] | [15] | [16] | [17] | [18]

Oc1ccc2ccc3cccc4ccc1c2c34
inactive: [1] | [19] | [11] | [13] | [16] | [17]
active: [2] 43.3 µM | [4] 29.9 µM | [5] 32.4 µM | [6] 29.7 µM | [7] 14.2 µM | [8] 26.6 µM | [9] 32.8 µM | [10] 37.6 µM | [12] 30 µM | [14] 37.5 µM | [15] 31.5 µM | [18] 30.4 µM

Nc1ccc(N=Nc2ccccc2)cc1
active: [12] 20 µM | [15] 13.1 µM
inactive: [1] | [19] | [4] | [5] | [6] | [7] | [8] | [9] | [11] | [13] | [14] | [16] | [17] | [18]

O=Cc1ccco1
inactive: [1] | [19] | [2] | [4] | [5] | [6] | [7] | [8] | [9] | [10] | [11] | [12] | [13] | [14] | [15] | [16] | [17] | [18]

CC(C)N(Cc1ccccc1)C(=O)C(C)(C)C
inactive: [1] | [2] | [4] | [5] | [6] | [7] | [8] | [9] | [11] | [12] | [13] | [14] | [20] | [15] | [16] | [17] | [18]
